From the supplement of paper PMC10849652
The full data set covers some 7,900 targets. This sample favours those with a hit. About 0.6% of all pairs of compound and target were hits.

Tests used:
Assay in all cases: log2 fold change, soluble protein after heating vs DMSO (PISA); higher = thermal stabilisation; K562 cells, 10 uM, 30 min; active = over 0.2 and 3.5 SD of the protein, either way, in both replicates (recomputed)
[1] = compound: COC1=CC=C(C=C1)CN2C=CC3=C2C=C(C=C3)C(=O)NO
In short: (§1)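 Values are thermal stability changes relative to control samples and are taken from duplicates. They are stated as log2 fold changes. Before quantification by TMTpro 16plex LC-MS/MS with equalised channel sums, K562 cells at 2×10^6 cells/mL were treated with 10 μM compound for 30 min, heated in aliquots for 3 min across 48°C-58°C, pooled, extracted in PBS with 0.5% NP-40 at 4°C, and centrifuged at 21,000xg for 90 min to give the soluble supernatant.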

filanesib = compound: CON(C)C(=O)N1N=C(c2cc(F)ccc2F)S[C@@]1(CCCN)c1ccccc1 [filanesib]
In short: as §1

zotarolimus = compound: CO[C@H]1C[C@@H]2CC[C@@H](C)[C@@](O)(O2)C(=O)C(=O)N2CCCC[C@H]2C(=O)O[C@H]([C@H](C)C[C@@H]2CC[C@H](n3cnnn3)[C@H](OC)C2)CC(=O)[C@H](C)/C=C(\C)[C@@H](O)[C@@H](OC)C(=O)[C@H](C)C[C@H](C)/C=C/C=C/C=C/1C [zotarolimus]
In short: as §1

idasanutlin = compound: COc1cc(C(=O)O)ccc1NC(=O)[C@@H]1N[C@@H](CC(C)(C)C)[C@](C#N)(c2ccc(Cl)cc2F)[C@H]1c1cccc(Cl)c1F [idasanutlin]
In short: as §1

alisertib = compound: COc1cc(Nc2ncc3c(n2)-c2ccc(Cl)cc2C(c2c(F)cccc2OC)=NC3)ccc1C(=O)O [alisertib]
In short: as §1

[2] = compound: COc1cc2nc(-c3cc(F)ccc3O)nc(N[C@@H]3CNC[C@H]3C(C)(C)O)c2cc1OC
In short: as §1

gefitinib = compound: COc1cc2ncnc(Nc3ccc(F)c(Cl)c3)c2cc1OCCCN1CCOCC1 [gefitinib]
In short: as §1

[3] = compound: COc1cccc2cc(-c3nc([C@H]4CC[C@H](C(=O)O)CC4)n4ncnc(N)c34)[nH]c12
In short: as §1

lapatinib = compound: CS(=O)(=O)CCNCc1ccc(-c2ccc3ncnc(Nc4ccc(OCc5cccc(F)c5)c(Cl)c4)c3c2)o1 [lapatinib]
In short: as §1

pictilisib = compound: CS(=O)(=O)N1CCN(Cc2cc3nc(-c4cccc5[nH]ncc45)nc(N4CCOCC4)c3s2)CC1 [pictilisib]
In short: as §1

[4] = compound: CS(=O)(=O)c1ccc(-c2cnc(N)c(C(=O)Nc3ccccc3)n2)cc1
In short: as §1

crizotinib = compound: C[C@@H](Oc1cc(-c2cnn(C3CCNCC3)c2)cnc1N)c1c(Cl)ccc(F)c1Cl [crizotinib]
In short: as §1

[5] = compound: C[C@@H]1COCCN1C2=NC(=NC(=C2)C3(CC3)S(=O)(=O)C)C4=C5C=CNC5=CC=C4
In short: as §1

[6] = compound: C[C@H](C1=CC=C(C=C1)C(=O)NC2=C3C=CNC3=NC=C2)N
In short: as §1

duvelisib = compound: C[C@H](Nc1ncnc2nc[nH]c12)c1cc2cccc(Cl)c2c(=O)n1-c1ccccc1 [duvelisib]
In short: as §1

gandotinib = compound: Cc1cc(Nc2cc(CN3CCOCC3)c3nc(C)c(Cc4ccc(Cl)cc4F)n3n2)n[nH]1 [gandotinib]
In short: as §1

tozasertib = compound: Cc1cc(Nc2cc(N3CCN(C)CC3)nc(Sc3ccc(NC(=O)C4CC4)cc3)n2)n[nH]1 [tozasertib]
In short: as §1

[7] = compound: Cc1cc(SCc2sc(-c3ccc(C(F)(F)F)cc3)nc2C)ccc1OCC(=O)O
In short: as §1

doramapimod = compound: Cc1ccc(-n2nc(C(C)(C)C)cc2NC(=O)Nc2ccc(OCCN3CCOCC3)c3ccccc23)cc1 [doramapimod]
In short: as §1

ispinesib = compound: Cc1ccc(C(=O)N(CCCN)[C@@H](c2nc3cc(Cl)ccc3c(=O)n2Cc2ccccc2)C(C)C)cc1 [ispinesib]
In short: as §1

Measured: log2 fold change

PPP1R14A (UniProt Q96A00)
inactive: [1] 0.016 | filanesib 0.031 | zotarolimus -0.028 | idasanutlin -0.013 | alisertib -0.041 | [2] 0.039 | gefitinib 0.012 | [3] -0.079 | lapatinib -0.057 | pictilisib 0.017 | [4] 0.078 | crizotinib 0.011 | [5] 0.005 | [6] 0.003 | duvelisib 0.06 | gandotinib 0.106 | tozasertib -0.017 | [7] -0.049 | doramapimod -0.086 | ispinesib 0.319

PTPN23 (UniProt Q9H3S7)
Chain of UniProt Q9H3S7 (Q9H3S7 whole entry, looked up): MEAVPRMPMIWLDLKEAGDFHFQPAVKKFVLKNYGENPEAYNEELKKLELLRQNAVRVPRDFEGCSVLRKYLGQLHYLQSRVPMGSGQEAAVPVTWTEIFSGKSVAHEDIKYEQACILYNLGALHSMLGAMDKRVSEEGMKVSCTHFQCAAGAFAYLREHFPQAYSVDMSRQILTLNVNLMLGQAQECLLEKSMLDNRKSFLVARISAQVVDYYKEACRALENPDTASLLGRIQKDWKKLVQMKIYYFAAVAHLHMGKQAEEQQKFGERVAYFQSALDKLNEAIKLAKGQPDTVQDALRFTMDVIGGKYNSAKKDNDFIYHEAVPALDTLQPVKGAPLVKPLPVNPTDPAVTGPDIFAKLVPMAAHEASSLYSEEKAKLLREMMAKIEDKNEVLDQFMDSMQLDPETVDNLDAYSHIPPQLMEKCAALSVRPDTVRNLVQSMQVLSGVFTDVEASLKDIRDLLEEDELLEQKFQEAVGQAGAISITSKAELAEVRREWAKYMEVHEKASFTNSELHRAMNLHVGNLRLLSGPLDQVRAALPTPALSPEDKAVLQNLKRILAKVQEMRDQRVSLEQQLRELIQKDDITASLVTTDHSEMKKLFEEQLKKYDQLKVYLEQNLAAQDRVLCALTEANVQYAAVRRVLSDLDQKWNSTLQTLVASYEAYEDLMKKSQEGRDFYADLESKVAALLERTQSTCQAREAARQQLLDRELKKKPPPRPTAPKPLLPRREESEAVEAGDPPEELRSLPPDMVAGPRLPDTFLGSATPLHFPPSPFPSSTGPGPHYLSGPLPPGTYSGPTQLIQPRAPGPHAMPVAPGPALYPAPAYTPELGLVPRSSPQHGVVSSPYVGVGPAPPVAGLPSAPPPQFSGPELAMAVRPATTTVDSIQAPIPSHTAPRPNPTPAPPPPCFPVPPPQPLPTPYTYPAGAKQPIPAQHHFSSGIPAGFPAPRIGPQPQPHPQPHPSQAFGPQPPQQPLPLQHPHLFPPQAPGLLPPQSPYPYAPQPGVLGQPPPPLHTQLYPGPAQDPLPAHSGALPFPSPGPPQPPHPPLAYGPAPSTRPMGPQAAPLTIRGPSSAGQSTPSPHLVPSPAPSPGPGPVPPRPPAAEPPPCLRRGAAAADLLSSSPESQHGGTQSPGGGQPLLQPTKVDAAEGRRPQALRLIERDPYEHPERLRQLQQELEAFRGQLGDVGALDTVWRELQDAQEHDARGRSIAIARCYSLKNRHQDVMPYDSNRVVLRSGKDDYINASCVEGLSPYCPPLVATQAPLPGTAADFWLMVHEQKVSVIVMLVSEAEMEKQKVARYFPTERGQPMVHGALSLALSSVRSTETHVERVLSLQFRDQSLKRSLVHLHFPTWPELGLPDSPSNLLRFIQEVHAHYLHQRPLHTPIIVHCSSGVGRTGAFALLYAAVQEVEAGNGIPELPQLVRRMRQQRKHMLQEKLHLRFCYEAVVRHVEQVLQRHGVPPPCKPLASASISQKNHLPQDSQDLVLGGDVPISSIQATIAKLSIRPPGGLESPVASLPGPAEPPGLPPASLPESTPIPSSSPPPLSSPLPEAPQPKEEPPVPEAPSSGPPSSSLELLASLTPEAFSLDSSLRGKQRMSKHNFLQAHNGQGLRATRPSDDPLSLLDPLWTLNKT
inactive: [1] 0.12 | filanesib 0.038 | zotarolimus 0.059 | idasanutlin -0.038 | alisertib 0.002 | [2] 0.044 | gefitinib 0.041 | [3] -0.008 | lapatinib -0.012 | pictilisib 0.037 | [4] 0.014 | crizotinib 0.057 | [5] 0.018 | [6] 0.027 | duvelisib 0.116 | gandotinib -0.072 | tozasertib 0.148 | [7] 0.13 | doramapimod -0.002 | ispinesib 0.018

POTEI (UniProt P0CG38)
Chain of UniProt P0CG38 (P0CG38 whole entry, looked up): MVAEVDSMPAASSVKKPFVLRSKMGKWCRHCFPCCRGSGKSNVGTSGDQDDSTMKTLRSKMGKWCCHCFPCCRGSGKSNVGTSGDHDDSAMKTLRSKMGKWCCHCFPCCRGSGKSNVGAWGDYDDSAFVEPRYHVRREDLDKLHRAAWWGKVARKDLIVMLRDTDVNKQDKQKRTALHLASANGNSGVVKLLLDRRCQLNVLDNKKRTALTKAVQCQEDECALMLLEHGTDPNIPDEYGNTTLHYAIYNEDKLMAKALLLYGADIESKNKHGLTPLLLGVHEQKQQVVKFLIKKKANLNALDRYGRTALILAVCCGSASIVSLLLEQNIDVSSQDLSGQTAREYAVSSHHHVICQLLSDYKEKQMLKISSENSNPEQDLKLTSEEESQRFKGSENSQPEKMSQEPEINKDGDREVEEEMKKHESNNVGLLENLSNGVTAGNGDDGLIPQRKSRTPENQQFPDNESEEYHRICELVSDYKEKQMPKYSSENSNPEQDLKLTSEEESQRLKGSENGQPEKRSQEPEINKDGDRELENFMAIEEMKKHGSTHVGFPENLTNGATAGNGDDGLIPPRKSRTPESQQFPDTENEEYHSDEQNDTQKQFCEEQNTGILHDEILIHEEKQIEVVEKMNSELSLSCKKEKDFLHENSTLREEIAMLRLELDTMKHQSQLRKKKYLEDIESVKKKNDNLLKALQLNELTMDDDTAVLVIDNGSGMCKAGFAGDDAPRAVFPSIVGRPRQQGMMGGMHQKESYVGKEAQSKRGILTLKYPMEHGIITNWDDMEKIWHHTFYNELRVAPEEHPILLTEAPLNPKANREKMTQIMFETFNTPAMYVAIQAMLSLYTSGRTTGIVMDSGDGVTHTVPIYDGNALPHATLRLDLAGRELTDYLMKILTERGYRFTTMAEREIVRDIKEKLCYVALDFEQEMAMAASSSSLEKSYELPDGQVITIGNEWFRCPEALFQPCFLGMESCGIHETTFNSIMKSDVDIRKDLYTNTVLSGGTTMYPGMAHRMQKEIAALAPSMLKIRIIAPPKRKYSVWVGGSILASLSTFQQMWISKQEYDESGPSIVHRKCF
inactive: [1] 0.033 | filanesib 0.04 | zotarolimus 0.025 | idasanutlin -0.007 | alisertib 0.037 | [2] -0.003 | gefitinib 0.015 | [3] 0.067 | lapatinib -0.006 | pictilisib 0.012 | [4] -0.009 | crizotinib 0.109 | [5] 0.241 | [6] -0.096 | duvelisib 0.019 | gandotinib -0.019 | tozasertib 0.032 | [7] -0.021 | ispinesib 0.131
active: doramapimod -0.739

PSME4 (UniProt Q14997)
inactive: [1] -0.023 | filanesib -0.091 | zotarolimus 0.005 | idasanutlin -0.123 | alisertib -0.045 | [2] -0.03 | gefitinib -0.071 | [3] 0.037 | lapatinib 0.044 | pictilisib -0.045 | [4] 0.036 | crizotinib -0.161 | [5] 0.013 | [6] 0.052 | duvelisib 0.02 | gandotinib -0.082 | tozasertib -0.078 | [7] 0.093 | doramapimod 0.045 | ispinesib -0.09

PTP4A1 (UniProt Q93096)
Chain of UniProt Q93096 (Q93096 whole entry, looked up): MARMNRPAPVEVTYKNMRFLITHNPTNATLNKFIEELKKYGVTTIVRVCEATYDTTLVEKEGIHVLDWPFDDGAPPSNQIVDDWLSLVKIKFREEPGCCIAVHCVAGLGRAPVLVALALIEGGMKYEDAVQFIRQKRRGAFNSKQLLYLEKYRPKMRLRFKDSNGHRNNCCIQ
active: [2] -0.267
inactive: [1] 0.009 | filanesib -0.088 | zotarolimus 0.05 | idasanutlin 0.089 | alisertib -0.129 | gefitinib 0.033 | [3] 0.04 | lapatinib 0.024 | pictilisib 0.068 | [4] 0.04 | crizotinib 0.036 | [5] -0.006 | [6] -0.094 | duvelisib -0.013 | gandotinib -0.116 | tozasertib 0.018 | [7] -0.039 | doramapimod -0.037 | ispinesib 0.039

PFAS (UniProt O15067)
active: pictilisib -0.449
inactive: [1] 0.149 | filanesib -0.045 | zotarolimus 0.069 | idasanutlin 0.085 | alisertib 0.029 | [2] 0.26 | gefitinib -0.005 | [3] 0.013 | lapatinib -0.063 | [4] -0.062 | crizotinib 0.124 | [5] 0.014 | [6] 0 | duvelisib -0.026 | gandotinib -0.152 | tozasertib -0.132 | [7] 0.081 | doramapimod -0.018 | ispinesib 0.128

POLA2 (UniProt Q14181)
active: gandotinib -0.287
inactive: [1] 0.086 | filanesib -0.001 | zotarolimus 0.015 | idasanutlin -0.02 | alisertib 0.005 | [2] 0.046 | gefitinib 0 | [3] -0.015 | lapatinib 0.018 | pictilisib 0.051 | [4] 0.116 | crizotinib -0.026 | [5] 0.143 | [6] -0.036 | duvelisib 0.121 | tozasertib 0.091 | [7] 0.047 | doramapimod -0.013 | ispinesib -0.028

PLA2G15 (UniProt Q8NCC3)
Chain of UniProt Q8NCC3 (Q8NCC3 whole entry, looked up): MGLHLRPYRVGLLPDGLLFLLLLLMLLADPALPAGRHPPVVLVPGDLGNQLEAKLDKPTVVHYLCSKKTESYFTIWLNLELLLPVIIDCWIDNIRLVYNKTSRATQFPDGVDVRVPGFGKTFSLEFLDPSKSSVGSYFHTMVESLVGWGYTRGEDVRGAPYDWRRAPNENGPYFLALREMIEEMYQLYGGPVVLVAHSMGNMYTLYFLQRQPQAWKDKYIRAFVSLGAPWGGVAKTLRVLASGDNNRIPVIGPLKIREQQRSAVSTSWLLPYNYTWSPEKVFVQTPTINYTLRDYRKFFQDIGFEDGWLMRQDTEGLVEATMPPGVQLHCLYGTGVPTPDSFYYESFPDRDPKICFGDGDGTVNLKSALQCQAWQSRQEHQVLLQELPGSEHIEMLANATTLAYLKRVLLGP
inactive: [1] -0.041 | filanesib -0.076 | zotarolimus -0.007 | idasanutlin 0.01 | alisertib 0.095 | [2] 0.03 | gefitinib 0.001 | [3] 0.056 | lapatinib -0.001 | pictilisib -0.01 | [4] 0 | crizotinib -0.163 | [5] -0.008 | [6] 0.015 | duvelisib -0.038 | gandotinib -0.036 | tozasertib -0.075 | [7] -0.016 | doramapimod 0.015 | ispinesib -0.055

PRKACA (UniProt P17612)
inactive: [1] 0.05 | filanesib -0.076 | zotarolimus -0.034 | idasanutlin 0.006 | alisertib -0.078 | [2] 0.088 | gefitinib -0.004 | [3] 0.028 | lapatinib 0.025 | pictilisib 0.068 | [4] 0.009 | crizotinib -0.088 | [5] 0.046 | [6] 0.043 | duvelisib -0.02 | gandotinib -0.105 | tozasertib -0.014 | [7] 0.112 | doramapimod 0.019 | ispinesib 0.053

POLR2A (UniProt P24928)
active: [2] 0.258 | gandotinib 0.321
inactive: [1] -0.005 | filanesib -0.021 | zotarolimus -0.026 | idasanutlin -0.054 | alisertib 0.001 | gefitinib 0.015 | [3] 0.042 | lapatinib 0 | pictilisib 0.05 | [4] 0.027 | crizotinib 0.231 | [5] 0.049 | [6] 0.21 | duvelisib 0.06 | tozasertib -0.026 | [7] 0.023 | doramapimod -0.009 | ispinesib 0.006

POLA1 (UniProt P09884)
inactive: [1] 0.053 | filanesib -0.023 | zotarolimus 0.008 | idasanutlin 0.003 | alisertib -0.053 | [2] 0.016 | gefitinib 0.015 | [3] -0.008 | lapatinib -0.005 | pictilisib 0.033 | [4] 0.01 | crizotinib -0.041 | [5] 0.065 | [6] -0.048 | duvelisib 0.046 | gandotinib -0.069 | tozasertib 0.083 | [7] 0.09 | doramapimod -0.029 | ispinesib -0.036

PRKAR2A (UniProt P13861)
Chain of UniProt P13861 (P13861 whole entry, looked up): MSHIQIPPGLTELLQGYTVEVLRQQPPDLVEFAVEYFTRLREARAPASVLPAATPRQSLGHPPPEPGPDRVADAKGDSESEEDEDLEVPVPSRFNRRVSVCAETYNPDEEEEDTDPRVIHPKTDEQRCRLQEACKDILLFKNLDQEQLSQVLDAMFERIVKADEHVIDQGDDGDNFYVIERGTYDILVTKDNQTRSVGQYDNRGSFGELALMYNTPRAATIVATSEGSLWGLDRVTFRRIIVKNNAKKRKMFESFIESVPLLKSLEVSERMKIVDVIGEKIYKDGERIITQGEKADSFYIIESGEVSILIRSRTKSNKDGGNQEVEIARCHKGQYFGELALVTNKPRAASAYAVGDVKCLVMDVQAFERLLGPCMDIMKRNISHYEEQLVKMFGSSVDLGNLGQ
inactive: [1] -0.033 | filanesib -0.021 | zotarolimus 0.013 | idasanutlin -0.009 | alisertib -0.058 | gefitinib 0.048 | [3] 0.006 | lapatinib 0.034 | pictilisib 0.057 | [4] 0.046 | crizotinib -0.038 | [5] 0.089 | [6] -0.159 | duvelisib 0.069 | gandotinib -0.02 | tozasertib 0.04 | [7] 0.023 | doramapimod 0.03 | ispinesib -0.056
active: [2] -0.493

PDS5A (UniProt Q29RF7)
inactive: [1] 0.076 | filanesib -0.316 | zotarolimus -0.137 | idasanutlin -0.012 | alisertib 0.067 | [2] 0.043 | gefitinib -0.125 | [3] -0.19 | lapatinib -0.072 | pictilisib -0.014 | [4] 0.03 | crizotinib -0.383 | [5] 0.063 | [6] 0.043 | duvelisib 0.053 | gandotinib -0.099 | tozasertib 0.117 | [7] 0.182 | doramapimod -0.057 | ispinesib -0.127

PHAX (UniProt Q9H814)
inactive: [1] -0.01 | filanesib 0.045 | zotarolimus 0.004 | idasanutlin 0.018 | alisertib -0.057 | [2] -0.09 | gefitinib 0.007 | [3] 0.032 | lapatinib 0.039 | pictilisib 0.002 | [4] -0.034 | crizotinib 0.097 | [5] -0.036 | [6] -0.01 | duvelisib 0.07 | gandotinib 0.035 | tozasertib 0.082 | [7] -0.062 | doramapimod -0.016 | ispinesib 0.017

PYGB (UniProt P11216)
Chain of UniProt P11216 (P11216 whole entry, looked up): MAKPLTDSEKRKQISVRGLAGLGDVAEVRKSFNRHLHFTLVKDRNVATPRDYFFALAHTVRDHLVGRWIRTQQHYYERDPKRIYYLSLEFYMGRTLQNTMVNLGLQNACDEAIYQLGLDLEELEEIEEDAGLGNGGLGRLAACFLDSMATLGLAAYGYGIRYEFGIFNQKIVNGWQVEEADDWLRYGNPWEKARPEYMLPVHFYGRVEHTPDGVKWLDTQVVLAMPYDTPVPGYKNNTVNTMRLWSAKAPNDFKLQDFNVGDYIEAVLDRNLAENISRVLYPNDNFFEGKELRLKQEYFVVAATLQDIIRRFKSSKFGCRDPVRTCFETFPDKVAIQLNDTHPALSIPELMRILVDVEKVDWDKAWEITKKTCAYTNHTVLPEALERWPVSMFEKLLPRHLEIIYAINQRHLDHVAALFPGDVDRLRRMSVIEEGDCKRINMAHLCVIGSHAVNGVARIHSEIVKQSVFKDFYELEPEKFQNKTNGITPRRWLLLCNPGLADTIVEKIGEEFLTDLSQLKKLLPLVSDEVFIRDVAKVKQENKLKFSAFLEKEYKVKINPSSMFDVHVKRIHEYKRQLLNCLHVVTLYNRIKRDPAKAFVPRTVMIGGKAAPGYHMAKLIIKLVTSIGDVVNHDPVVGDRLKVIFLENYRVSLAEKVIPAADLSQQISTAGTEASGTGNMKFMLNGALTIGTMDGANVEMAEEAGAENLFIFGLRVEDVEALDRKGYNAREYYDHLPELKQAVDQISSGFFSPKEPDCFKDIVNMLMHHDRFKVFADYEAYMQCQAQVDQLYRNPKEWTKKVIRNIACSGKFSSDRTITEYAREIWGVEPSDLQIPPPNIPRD
active: [2] 0.237 | [4] -0.305
inactive: [1] -0.024 | filanesib 0.035 | zotarolimus -0.023 | idasanutlin -0.013 | alisertib -0.019 | gefitinib -0.037 | [3] 0.028 | lapatinib -0.223 | pictilisib -0.164 | crizotinib -0.057 | [5] 0.015 | [6] 0.107 | duvelisib 0.026 | gandotinib -0.045 | tozasertib -0.04 | [7] -0.002 | doramapimod -0.005 | ispinesib 0.013

PSMD6 (UniProt Q15008)
Chain of UniProt Q15008 (Q15008 whole entry, looked up): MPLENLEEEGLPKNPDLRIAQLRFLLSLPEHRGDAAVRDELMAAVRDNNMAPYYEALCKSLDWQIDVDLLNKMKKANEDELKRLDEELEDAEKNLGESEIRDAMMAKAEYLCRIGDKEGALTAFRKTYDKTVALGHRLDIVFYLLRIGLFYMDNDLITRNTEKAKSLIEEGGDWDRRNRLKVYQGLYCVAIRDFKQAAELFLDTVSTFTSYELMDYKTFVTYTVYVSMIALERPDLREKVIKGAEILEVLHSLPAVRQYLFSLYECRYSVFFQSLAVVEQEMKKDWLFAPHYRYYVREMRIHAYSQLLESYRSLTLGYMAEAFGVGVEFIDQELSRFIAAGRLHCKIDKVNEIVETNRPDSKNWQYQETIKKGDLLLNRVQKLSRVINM
inactive: [1] -0.02 | filanesib 0.042 | zotarolimus 0.017 | idasanutlin -0.013 | alisertib -0.091 | [2] -0.062 | gefitinib -0.021 | [3] -0.045 | lapatinib 0.102 | pictilisib -0.036 | [4] 0.033 | crizotinib -0.046 | [5] -0.08 | [6] 0.052 | duvelisib -0.071 | gandotinib -0.02 | tozasertib 0.047 | [7] 0.03 | doramapimod 0.057 | ispinesib 0.056
